The values that follow come from PMC5700166.

Numbering of substitutions follows the chain as printed.

What all share (experiment): protein-binding microarray (PBM); PBM: ~300 nM protein, 6 mM HEPES pH 7.8, 80 mM KCl, 0.5 mM EDTA, 0.5 mM EGTA, 6% glycerol, 35 ng/ul poly-dIdC, 1% milk, 1 h, room temperature; Ap Aiptasia and Nv Nematostella (sea anemones) / Co Capsaspora / Aq Amphimedon (sponge) / Dm Drosophila / Hu human; RHD is the Rel homology domain; high values mean tight binding
Holding throughout (settings): dsDNA, one strand shown

One assay concerns the target T1, GST-Ap-NF-kB RHD (Exaiptasia pallida (Aiptasia), UniProt A0A913YAJ5 2-422).
T1 sequence: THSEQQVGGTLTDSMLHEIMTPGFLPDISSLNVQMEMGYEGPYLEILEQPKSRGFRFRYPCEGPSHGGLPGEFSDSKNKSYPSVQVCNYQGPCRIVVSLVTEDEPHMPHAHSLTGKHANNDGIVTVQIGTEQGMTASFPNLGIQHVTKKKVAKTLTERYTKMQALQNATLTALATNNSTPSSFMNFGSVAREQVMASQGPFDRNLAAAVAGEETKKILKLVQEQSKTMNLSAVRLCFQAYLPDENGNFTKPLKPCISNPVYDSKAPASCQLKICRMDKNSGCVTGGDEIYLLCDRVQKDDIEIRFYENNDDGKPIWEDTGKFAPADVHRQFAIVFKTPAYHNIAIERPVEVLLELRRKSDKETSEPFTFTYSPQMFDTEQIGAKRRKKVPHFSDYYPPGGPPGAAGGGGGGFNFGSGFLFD

In assay [1] the target is T2, GST-Nv-NF-kB (Cys allele) (Nematostella vectensis, UniProt E5G601 2-411).
T2 sequence: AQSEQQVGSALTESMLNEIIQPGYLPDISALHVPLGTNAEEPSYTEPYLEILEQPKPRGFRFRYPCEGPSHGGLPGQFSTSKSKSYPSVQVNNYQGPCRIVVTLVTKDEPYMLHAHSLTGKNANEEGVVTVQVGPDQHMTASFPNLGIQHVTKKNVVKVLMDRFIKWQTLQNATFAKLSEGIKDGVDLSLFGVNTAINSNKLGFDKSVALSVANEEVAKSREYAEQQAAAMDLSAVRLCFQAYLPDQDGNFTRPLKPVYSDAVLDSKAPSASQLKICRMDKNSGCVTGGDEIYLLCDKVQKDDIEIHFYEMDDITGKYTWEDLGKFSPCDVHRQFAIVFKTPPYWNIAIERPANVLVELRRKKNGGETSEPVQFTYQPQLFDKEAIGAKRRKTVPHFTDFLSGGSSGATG

The target of assay [2] is T3, GST-Nv-NF-kB (Ser allele) (Nematostella vectensis, UniProt A7UNT2 2-411).
T3 sequence: T2 sequence with Q21R, C66S, S207N, E215Q, V217A, E225K, A268E, D399E

The target in another assay is T4, GST-Co-NF-kB (Capsaspora owczarzaki, UniProt F1ARL5 200-546).
T4 sequence: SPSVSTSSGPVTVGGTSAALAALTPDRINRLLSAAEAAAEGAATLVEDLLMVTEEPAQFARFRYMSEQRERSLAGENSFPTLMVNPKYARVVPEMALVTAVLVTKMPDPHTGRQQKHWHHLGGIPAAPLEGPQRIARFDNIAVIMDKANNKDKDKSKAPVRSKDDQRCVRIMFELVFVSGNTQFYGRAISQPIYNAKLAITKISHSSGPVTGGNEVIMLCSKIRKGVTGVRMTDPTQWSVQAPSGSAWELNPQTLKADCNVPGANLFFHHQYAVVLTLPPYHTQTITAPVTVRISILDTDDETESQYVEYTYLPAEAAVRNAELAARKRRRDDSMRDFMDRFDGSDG

In another assay the target is T5, GST-Dm-Relish (Drosophila melanogaster, UniProt Q94527 99-473).
T5 sequence: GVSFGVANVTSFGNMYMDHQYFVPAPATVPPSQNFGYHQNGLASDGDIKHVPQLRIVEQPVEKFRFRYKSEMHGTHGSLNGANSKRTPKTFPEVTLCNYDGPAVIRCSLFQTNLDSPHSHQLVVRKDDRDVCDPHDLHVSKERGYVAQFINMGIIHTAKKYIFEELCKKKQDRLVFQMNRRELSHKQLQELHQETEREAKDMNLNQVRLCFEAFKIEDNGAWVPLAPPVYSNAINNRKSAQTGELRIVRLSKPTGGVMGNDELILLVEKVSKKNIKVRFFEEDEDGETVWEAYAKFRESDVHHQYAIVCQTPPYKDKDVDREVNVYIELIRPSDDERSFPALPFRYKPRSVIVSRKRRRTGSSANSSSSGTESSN

The target in a further assay is T6, GST-Aq-NF-kB (Amphimedon queenslandica, UniProt A9Y5G7 2-389).
T6 sequence: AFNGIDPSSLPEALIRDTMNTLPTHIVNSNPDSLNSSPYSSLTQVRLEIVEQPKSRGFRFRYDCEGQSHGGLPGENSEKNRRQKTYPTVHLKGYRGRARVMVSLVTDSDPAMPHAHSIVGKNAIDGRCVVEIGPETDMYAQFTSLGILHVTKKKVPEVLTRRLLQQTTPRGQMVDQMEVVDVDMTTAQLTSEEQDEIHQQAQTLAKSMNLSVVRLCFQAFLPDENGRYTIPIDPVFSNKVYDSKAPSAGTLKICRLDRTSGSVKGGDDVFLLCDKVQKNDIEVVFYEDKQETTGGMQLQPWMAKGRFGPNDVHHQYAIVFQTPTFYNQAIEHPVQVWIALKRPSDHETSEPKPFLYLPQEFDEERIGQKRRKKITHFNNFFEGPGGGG

The target of another assay is GST-Hu-p50 (Homo sapiens, UniProt P19838 7-356).
Chain of GST-Hu-p50 (P19838 7-356): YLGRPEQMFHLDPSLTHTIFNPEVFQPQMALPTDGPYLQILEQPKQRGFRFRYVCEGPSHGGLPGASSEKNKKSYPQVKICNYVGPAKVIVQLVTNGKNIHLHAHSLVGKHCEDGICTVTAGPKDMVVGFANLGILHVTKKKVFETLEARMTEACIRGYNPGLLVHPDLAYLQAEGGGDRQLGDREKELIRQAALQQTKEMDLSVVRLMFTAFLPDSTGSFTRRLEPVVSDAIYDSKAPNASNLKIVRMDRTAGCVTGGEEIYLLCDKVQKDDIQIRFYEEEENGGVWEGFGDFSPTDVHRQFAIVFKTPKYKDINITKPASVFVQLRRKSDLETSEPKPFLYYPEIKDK

On to “CCGATTAACATCAGGATTTCCCCTGATGTTAATCGGGTCTTGATTCGCTTGACGCTGCTG”, for which the binding signal was determined as 10 z-score with GST-Ap-NF-kB RHD; 11.1 z-score in assay [1]; 11.4 z-score in assay [2]; 7.55 z-score in the assay with GST-Co-NF-kB; 9.64 z-score with GST-Dm-Relish; 9.68 z-score with GST-Aq-NF-kB. In the assay with GST-Hu-p50, this sequence came in with a binding signal of 7.53 z-score.
With “CCGATTAACATCAACAAAATCCCTGATGTTAATCGGGTCTTGATTCGCTTGACGCTGCTG”, the binding signal with GST-Ap-NF-kB RHD turned out to be 3.4 z-score; in assay [1] it was 3.64 z-score; in assay [2], 3.66 z-score; with GST-Co-NF-kB, 1.89 z-score; with GST-Dm-Relish, 6.66 z-score; with GST-Aq-NF-kB, 3.47 z-score. In the assay with GST-Hu-p50, this sequence gave a binding signal of 2.65 z-score.
For “CCGATTAACATCAGAATTCCCCCTGATGTTAATCGGGTCTTGATTCGCTTGACGCTGCTG”, the binding signal with GST-Ap-NF-kB RHD is 10.1 z-score; in assay [1], 11.8 z-score; in assay [2], 11.7 z-score; with GST-Co-NF-kB it was 10.8 z-score; with GST-Dm-Relish it was 8.22 z-score; with GST-Aq-NF-kB, 8.47 z-score. In addition, the binding signal with GST-Hu-p50 stood at 8.34 z-score.
On to “CCGATTAACATCAGAGCTTCCCCTGATGTTAATCGGGTCTTGATTCGCTTGACGCTGCTG”, for which the binding signal with GST-Ap-NF-kB RHD stood at 4.5 z-score; in assay [1], 5.06 z-score; in assay [2], 5.75 z-score; in the assay with GST-Co-NF-kB, 4.37 z-score; with GST-Dm-Relish it was 3.56 z-score; with GST-Aq-NF-kB it was 4.57 z-score. The binding signal with GST-Hu-p50 was 4.17 z-score.
As to “CCGATTAACATCAATAATTTCCCTGATGTTAATCGGGTCTTGATTCGCTTGACGCTGCTG”, the binding signal with GST-Ap-NF-kB RHD came to 4.38 z-score; in assay [1], 6.39 z-score; in assay [2], 7.05 z-score; with GST-Co-NF-kB, 4.82 z-score; with GST-Dm-Relish, 3.45 z-score; with GST-Aq-NF-kB it was 5.17 z-score. In the assay with GST-Hu-p50, the binding signal is 5 z-score.
On to “CCGATTAACATCACGAATTCCCCTGATGTTAATCGGGTCTTGATTCGCTTGACGCTGCTG”, for which the binding signal with GST-Ap-NF-kB RHD is 8.93 z-score; in assay [1], 10.1 z-score; in assay [2], 10.9 z-score; with GST-Co-NF-kB it was 7.11 z-score; in the assay with GST-Dm-Relish, 6.96 z-score; with GST-Aq-NF-kB, 6.73 z-score. The binding signal with GST-Hu-p50 is 6.95 z-score.
Consider “CCGATTAACATCAAAATACTCCCTGATGTTAATCGGGTCTTGATTCGCTTGACGCTGCTG”, for which the binding signal with GST-Ap-NF-kB RHD is 5.1 z-score; in assay [1], 4.6 z-score; in assay [2], 4.49 z-score; with GST-Co-NF-kB, 2.79 z-score; with GST-Dm-Relish, 1.83 z-score; in the assay with GST-Aq-NF-kB, 4.2 z-score. The same sequence came in with a binding signal in the assay with GST-Hu-p50 of 3.64 z-score.
Consider “CCGATTAACATCAGGGGGATAAATGATGTTAATCGGGTCTTGATTCGCTTGACGCTGCTG”, for which the binding signal with GST-Ap-NF-kB RHD was found to be 5.25 z-score; in assay [1], 5.54 z-score; in assay [2], 5.46 z-score; with GST-Co-NF-kB it was 7.85 z-score; with GST-Dm-Relish it was 3.78 z-score; in the assay with GST-Aq-NF-kB it was 4.4 z-score. The binding signal with GST-Hu-p50 was determined as 4.82 z-score.
Take “CCGATTAACATCAGGAATCCCCATGATGTTAATCGGGTCTTGATTCGCTTGACGCTGCTG”: the binding signal with GST-Ap-NF-kB RHD amounted to 8.61 z-score; in assay [1], 8.08 z-score; in assay [2] it was 7.76 z-score; with GST-Co-NF-kB, 3.4 z-score; in the assay with GST-Dm-Relish, 9.13 z-score; in the assay with GST-Aq-NF-kB, 6.35 z-score. The sequence further showed a binding signal with GST-Hu-p50 of 6.22 z-score.
On to “CCGATTAACATCAGAAAGTCCCCTGATGTTAATCGGGTCTTGATTCGCTTGACGCTGCTG”, for which the binding signal was 8.98 z-score with GST-Ap-NF-kB RHD; 9.38 z-score in assay [1]; 8.58 z-score in assay [2]; 3.84 z-score with GST-Co-NF-kB; 9.11 z-score in the assay with GST-Dm-Relish; 7.8 z-score with GST-Aq-NF-kB. This sequence showed a binding signal with GST-Hu-p50 of 7.42 z-score.
With “CCGATTAACATCAGGGAAAGACCTGATGTTAATCGGGTCTTGATTCGCTTGACGCTGCTG”, the binding signal is 3.24 z-score with GST-Ap-NF-kB RHD; 5.27 z-score in assay [1]; 4.32 z-score in assay [2]; 1.41 z-score with GST-Co-NF-kB; 5.61 z-score with GST-Dm-Relish; 7.5 z-score with GST-Aq-NF-kB. Further, the binding signal in the assay with GST-Hu-p50 turned out to be 3.67 z-score.
